Source: PubChem BioAssay (NCATS)
Records with an inconclusive call do not appear. The source made the active and inactive calls. Calls follow the shape of the dose curve; as a rule, active = well fitted curve in the direction sought with a large enough effect; inconclusive = small, poorly fitted or top-dose-only effect, or another doubt; inactive = no such curve, though single readings can be large; an effect the other way counts as inactive or inconclusive.

Key:
[1] = UWB1.289-WTBRCA1 Cancer Cell Toxicity qHTS against the NCATS CANVASS Library (AID 1347354)
In short: (§1)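 Cells at 1000/well were given compound 4 h after plating in an 11-point series. Viability was read by CellTiter-Glo luminescence after 72 h at 37 degrees C.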

[2] = HEK-293 Cancer Cell Toxicity qHTS against the NCATS CANVASS Library (AID 1347355); settings: HEK-293 viability, CellTiter-Glo luminescence, 72 h; at 46.1 µM (top of the series); also: nearly all actives have a fitted effect of over 65% in size
In short: as §1

[3] = HPAF-II 24hr Apoptosis Induction qHTS against the NCATS CANVASS Library (AID 1347356)
In short: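 HPAF-II cells (500/well) exposed to compounds in 11-point series for 24 h at 37 degrees C; caspase-3/7 activity read by Caspase-Glo luminescence after 15 min at room temperature. Doxorubicin titration as control.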

[4] = HEK293 18hr Apoptosis Induction qHTS against the NCATS CANVASS Library (AID 1347357)
In short: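 Caspase-3/7 luminescence (DEVD substrate, Caspase-Glo) after 18 h compound exposure of HEK293 cells, 500 cells/well; 11-point series; doxorubicin titration as control.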

[5] = HPAF-II 12hr Apoptosis Induction qHTS against the NCATS CANVASS Library (AID 1347358)
In short: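 HPAF-II cells, 500/well in DMEM + 10% FBS, exposed 12 hours at 37 degrees C to compound (11-point). Caspase-Glo 3/7 added for 15 min at room temperature; luminescence reflects caspase-3/7 activity.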

[6] = HEK293 24hr Apoptosis Induction qHTS against the NCATS CANVASS Library (AID 1347359)
In short: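 HEK293 cells, 500 per well, exposed to an 11-point compound series for 24 hours at 37 degrees C. Caspase 3/7 activity read by Caspase-Glo luminescence (DEVD substrate) after 15 min at room temperature.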

[7] = HPAF-II 18hr Apoptosis Induction qHTS against the NCATS CANVASS Library (AID 1347360)
In short: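 Caspase-Glo 3/7 luminescence (DEVD substrate) after 15 min RT; HPAF-II, 500 cells/well, 18 h compound exposure at 37 degrees C, qHTS series; doxorubicin control 0.1nM - 4uM.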

[8] = HEK293 12hr Apoptosis Induction qHTS against the NCATS CANVASS Library (AID 1347361)
In short: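 500 HEK293 cells/well; cpds pin-transferred, 11-pt conc series; 12 h, 37 degrees C/5% CO2; Caspase-Glo 3/7 added, 15 min RT dark; luminescence.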

[9] = molecular target: Luciferin 4-monooxygenase (Photinus pyralis) (UniProt P08659); assay: Firefly luciferase counterscreen qHTS: Assay Interference Panel against the NCATS CANVASS Library (AID 1347363)
In short: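 Purified P. pyralis luciferase (0.04 ug/mL, 4x reagent) added to Tris-acetate buffer with 0.013 mM D-luciferin, 0.013 mM ATP and 13.3 mM Mg-acetate; compounds preincubated 15 min, then luminescence read after 5 min, RT.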

[10] = KB-8-5-11 Cancer Cell Toxicity qHTS against the NCATS CANVASS Library (AID 1347364); also: nearly all actives have a fitted effect of over 75% in size
In short: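 KB-8-5-11 cells, 500/well in DMEM + 10% FBS, given compounds in an 11-point series. Incubated 72 h at 37 °C. Viability by CellTiter-Glo luminescence. Confirmation also run with 1 uM tariquidar.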

[11] = SDT Cancer Cell Toxicity qHTS against the NCATS CANVASS Library (AID 1347365);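 also: SDT canine glioma cells 500 per well in 1536 well plates; nearly all actives have a fitted effect of over 60% in size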
In short: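 SDT dog glioma cells (500/well) exposed to an 11-point compound series for 72 hr at 37C, 5% CO2. Cytotoxicity read as ATP content by CellTiterGlo luminescence; bortezomib titration as control.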

[12] = KB-3-1 Cancer Cell Toxicity qHTS against the NCATS CANVASS Library (AID 1347366); settings: outcome: dose series up to 46.1 µM; also: nearly all actives have a fitted effect of over 75% in size
In short: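 500 KB-3-1 cells/well; compounds pin-transferred, 11-pnt series; 72 hr, 37C/5% CO2; CellTiter-Glo, 10 min RT; luminescence read-out.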

[13] = qHTS for ATAD5 Agonist screened against the NCATS CANVASS Library (AID 1347367)
In short: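 Luminescence read-out: ATAD5-driven luciferase in stably transfected HEK 293T cells, which rises post-transcriptionally with DNA damage. Cells were exposed 16hr at 37C to test compound; a CellTiter-Fluor fluorescence read (1hr) measured viability first.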

[14] = G06 Cancer Cell Toxicity qHTS against the NCATS CANVASS Library (AID 1347368); also: nearly all actives have a fitted effect of over 60% in size
In short: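 G06 dog glioma cells, 500 per well, exposed 72 hr at 37C, 5% CO2 to compounds in an 11-point series. Cytotoxicity read as ATP content by CellTiterGlo luminescence.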

[15] = MCF7 Cancer Cell Toxicity qHTS against the NCATS CANVASS Library (AID 1347369)
In short: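 Luminescent ATP signal (CellTiterGlo) served as the cytotoxicity read-out after MCF7 breast cancer cells had been incubated 72 hr at 37C with natural products in an 11-point titration.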

[16] = qHTS for ATAD5 Antagonist screened against the NCATS CANVASS Library (AID 1347370);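 also: HEK293T cells carrying an ATAD5 luciferase reporter co-treated with 10 µM 5-fluorouridine; nearly all actives have a fitted effect of over 65% in size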
In short: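 HEK293T cells with stably integrated ATAD5-luciferase reporter, 2000/well, 5 h attachment; compounds plus 10 µM 5-fluorouridine, 16 h at 37 °C. Luciferase luminescence read, with CellTiter-Fluor viability read first.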

[17] = J3T Cancer Cell Toxicity qHTS against the NCATS CANVASS Library (AID 1347371);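 also: J3T is a canine glioma cancer cell line seeded at 500 cells per well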
In short: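 J3T dog glioma cells, 500 per well, treated 72 h at 37C with compounds (11-point qHTS); viability from ATP content by CellTiterGlo luminescence; bortezomib titration as control.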

[18] = molecular target: Nuclear receptor subfamily 1 group I member 3 (Homo sapiens) (UniProt Q14994); assay: qHTS for Constitutive Androstane Receptor (CAR) Antagonist screened against the NCATS CANVASS Library (AID 1347372);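 also: cells stimulated with 50 nM CITCO agonist so inhibition reflects antagonism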
In short: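 HepG2 cells stably carrying hCAR and CYP2B6-2.2kb luciferase reporter, 2500 cells/well, compound with 50 nM CITCO agonist for 24hr at 37C. ONE-Glo luminescence measured CAR activity; CellTiter-Fluor read viability.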

[19] = molecular target: Nuclear receptor subfamily 1 group I member 3 (Homo sapiens) (UniProt Q14994); assay: qHTS for Constitutive Androstane Receptor (CAR) Agonist screened against the NCATS CANVASS Library (AID 1347373);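 also: every well also contained 1.5 µM PK11195 alongside the test compound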
In short: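 HepG2 cells stably carrying hCAR and a CYP2B6-2.2kb luciferase reporter, treated 24hr at 37C with compounds plus 1.5uM PK11195; activation by ONE-Glo luminescence, viability by CellTiter-Fluor.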

[20] = system: NAD(P)H diaphorase (Clostridium kluyveri); assay: Diaphorse counterscreen qHTS: Assay Interference Panel against the NCATS CANVASS Library (AID 1347362)
In short: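 Clostridium kluyveri diaphorase in PBS + 0.01% Tween-20 preincubated 15 min with compounds. Resazurin and NADH then added for 5 min at room temperature in the dark; resorufin fluorescence read (ex 525, em 598).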

Measured: outcome

Sequence of Nuclear receptor subfamily 1 group I member 3 (Homo sapiens) (Q14994 whole entry, looked up): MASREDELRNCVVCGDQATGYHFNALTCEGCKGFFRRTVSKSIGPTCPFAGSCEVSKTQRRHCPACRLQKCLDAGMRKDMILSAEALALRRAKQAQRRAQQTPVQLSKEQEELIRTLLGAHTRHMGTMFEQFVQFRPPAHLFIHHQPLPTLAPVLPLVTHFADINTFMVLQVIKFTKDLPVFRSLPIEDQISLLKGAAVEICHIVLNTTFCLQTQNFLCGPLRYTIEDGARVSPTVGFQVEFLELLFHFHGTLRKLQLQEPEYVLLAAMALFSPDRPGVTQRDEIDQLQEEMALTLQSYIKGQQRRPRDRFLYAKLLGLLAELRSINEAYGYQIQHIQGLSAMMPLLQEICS
Sequence of Luciferin 4-monooxygenase (Photinus pyralis) (P08659 whole entry, looked up): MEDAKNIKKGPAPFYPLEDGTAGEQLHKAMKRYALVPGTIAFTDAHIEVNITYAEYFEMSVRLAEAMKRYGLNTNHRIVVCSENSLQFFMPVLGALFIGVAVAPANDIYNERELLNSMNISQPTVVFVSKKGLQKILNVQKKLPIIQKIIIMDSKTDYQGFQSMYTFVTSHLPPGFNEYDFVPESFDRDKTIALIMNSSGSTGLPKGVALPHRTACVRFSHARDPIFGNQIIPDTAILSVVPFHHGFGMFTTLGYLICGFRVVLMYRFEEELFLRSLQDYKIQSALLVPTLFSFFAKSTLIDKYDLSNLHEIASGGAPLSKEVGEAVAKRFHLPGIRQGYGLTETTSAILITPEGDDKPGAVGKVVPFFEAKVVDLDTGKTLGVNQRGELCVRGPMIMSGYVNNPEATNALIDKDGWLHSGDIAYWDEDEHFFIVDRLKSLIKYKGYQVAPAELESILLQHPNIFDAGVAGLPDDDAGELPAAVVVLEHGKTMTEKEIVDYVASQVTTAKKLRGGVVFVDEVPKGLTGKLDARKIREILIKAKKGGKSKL

NCCc1c[nH]c2ccc(O)cc12
not listed: [20]
inactive: all other assays above

NCCc1c[nH]c2ccccc12
not listed: [11]
inactive: all other assays above
